# Data: PubChem BioAssay (NCI)
# Compounds without any hit were thinned out: in the full panel of roughly 83,000, 20% have a hit.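 How to read the values: 0–100, growth inhibition (40 = 60% inhibited); 0, no net growth; -100 to 0, cell death (-40 = 40% of starting cells died; -100 = all dead).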 Active and inactive are the calls of the source. Rule for the calls: active = growth percent below 10; inactive = the rest.
# Test system: HS 578T breast
# Test: NCI-60 one-dose screen, 48 h (100 = growth as untreated, 0 = no growth, -100 = all killed)
# Conditions: 10 µM
row,Compound,growth
1,O=C1c2ccccc2C(=O)c2c1ccc(C(Br)Br)c2Cl,85.6% (inactive)
2,Cc1ccc(/C=C/C(=O)C(=O)/C=C/c2ccc(C)cc2)cc1,92.6% (inactive)
3,O=C(Nc1ccccc1)Nc1ncnc2c1ncn2-c1ccccc1,50.1% (inactive)
4,CCn1c(SC/C(=N/O)c2ccccc2)nnc1-c1ccccc1,101% (inactive)
5,Cc1cc(SCc2ccccc2)nc(N)n1,111% (inactive)
6,COc1cc2cc(Oc3ccc(NC(=O)Nc4ccc(Cl)c(C(F)(F)F)c4)cc3)c(C)nc2cc1OC,2.5% (active)
7,CCCCCCCCCCCCCCCCCC[n+]1ccc2c(C)c3c(c(C)c2c1)c1cc(O)ccc1n3CC,9.04% (active)
8,CN1CCc2c(sc3nc4n(-c5ccc(Cl)cc5)cnn4c(=O)c23)C1,115% (inactive)
9,CN1CCc2c(sc3nc4n(-c5ccc(Cl)cc5)c(=O)[nH]n4c(=O)c23)C1,121% (inactive)
10,C[n+]1c2ccccc2nc2ccccc21,-12.1% (active)
